Source: PubChem BioAssay (NCATS)
Inconclusive results are not listed. Activity calls are given as the source filed them. Unless noted, calls follow the shape of the dose curve; as a rule, active = well fitted curve in the direction sought with a large enough effect; inconclusive = small, poorly fitted or top-dose-only effect, or another doubt; inactive = no such curve, though single readings can be large; an effect the other way counts as inactive or inconclusive.

Legend:
[1] = molecular target: M-phase phosphoprotein 8 (Homo sapiens) (UniProt Q99549); assay: qHTS Validation Assay for Inhibitors for MPP8 Chromodomain Interactions with Methylated Histone Tails (AID 488949);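 also: AlphaScreen signal from MPP8 chromodomain bound to biotinylated H3K9me3 peptide; top concentration of the series differs between compounds; % is scaled to controls: 0 for no effect and ±100 for the full control effect; nearly all actives have a fitted effect of over 55% in size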
Summary of the method: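 Disruption of the preformed MPP8–trimethyl-H3K9 peptide complex (both 50 nM, 30 min, RT) is measured after 30 min compound exposure, using AlphaScreen proximity beads; aurintricarboxylic acid titration serves as plate control.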

[2] = molecular target: Chromobox protein homolog 1 (Homo sapiens) (UniProt P83916); assay: qHTS Validation Assay for Inhibitors of HP1-beta Chromodomain Interactions with Methylated Histone Tails (AID 488953); also: nearly all actives have a fitted effect of over 50% in size; also: potency is read from the fitted curve at half-maximal effect
Summary of the method: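 AlphaScreen proximity readout: streptavidin donor and Ni-chelate acceptor beads, 10 ug/mL final, 30 min dark, RT. Complex of 50 nM HP1-beta and 50 nM b-H3(1-18)K9me3 formed 30 min, then compound-treated 30 min; PBS pH 7.4/0.01% Tween-20.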

[3] = molecular target: Methanococcus maripaludis chaperonin (MmCpn) (UniProt Q6LX38); assay: High-Throughput Screening for Modulators of Cytosolic Chaperonin Activity: MmCpn Primary Screen (AID 488978);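 also: 50 nM MmCpn enzyme hydrolysing 30 µM ATP at 37 °C; 0% is about no effect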
Summary of the method: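 Measures ATPase turnover of the M. maripaludis chaperonin (50 nM final) against 30 uM ATP over 10 min at 37C, with compound added 5 min beforehand at room temperature. ADP is quantified by HTRF immunodetection.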

[4] = molecular target: Thyrotropin receptor (Homo sapiens) (UniProt P16473); assay: qHTS Assay for Antagonists of the Thyroid Stimulating Hormone Receptor (AID 488980); also: series mostly up to about 58 µM; 0% is about no effect
Summary of the method: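 Cells expressing human TSHR (HEK293) are dispensed in HBSS/HEPES containing 70 uM RO 20-1724, compound is added, then TSH at EC80 (4 nM final). Antibody in lysis buffer follows, 30 minutes at room temperature before HTRF detection.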

[5] = molecular target: D(1A) dopamine receptor (Homo sapiens) (UniProt P21728); assay: HTS Assay for Allosteric Agonists of the Human D1 Dopamine Receptor: Primary Screen for Potentiators (AID 488982); also: 0% is about no effect
Summary of the method: (§1)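 Calcium flux in an inducible, force-coupled HEK293 Trex D1 line (overnight at 30 C): agonist mode is the 180 s kinetic read after compound; potentiator mode is the following 180 s read after dopamine at EC20.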

[6] = molecular target: D(1A) dopamine receptor (Homo sapiens) (UniProt P21728); assay: HTS Assay for Allosteric Agonists of the Human D1 Dopamine Receptor: Primary Screen for Antagonists (AID 488983);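 also: calcium flux response to an EC80 dopamine challenge measured with no-wash dye; % is scaled to controls: 0 for no effect and ±100 for the full control effect; nearly all actives have a fitted effect of over 65% in size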
Summary of the method: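 Calcium flux readout, no-wash dye, inducible HEK293 T-REx D1 line (force-coupled). Compound added after 10 s baseline, 180 s kinetic read; then dopamine at EC80, further 180 s read.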

[7] = molecular target: ATP-dependent 6-phosphofructokinase (Trypanosoma brucei brucei) (UniProt O15648); assay: qHTS Assay to Find Inhibitors of T. brucei phosphofructokinase: hit validation (AID 492961);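 also: luminescence reports ADP formed as PFK phosphorylates fructose-6-phosphate with ATP; series mostly up to about 51 µM; % is scaled to controls: 0 for no effect and ±100 for the full control effect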
Summary of the method: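 Measures ADP output of PFK (1.25 nM) at 0.1 mM ATP, 0.5 mM F6P, pH 8.0 TEA buffer with 5 mM MgCl2. No-enzyme wells define full inhibition; uninhibited enzyme wells define zero.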

[8] = Validation screen for small molecules that induce genotoxicity in human embryonic kidney (HEK293T) cells expressing luciferase-tagged ELG1 (AID 493106); also: 0% is about no effect
Summary of the method: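 qHTS format; 2,000 HEK293T ELG1-luc cells/well; 23 nL compound via pin tool; 16 hr, 37 °C/5% CO2; ONE-Glo, 30 min RT; luminescence read.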

[9] = Nrf2 qHTS screen for inhibitors: Validation (AID 493153; active = well fitted inhibition curve with a large enough effect in the main read-out, with a control signal flat, not every such curve was filed as active); conditions: Potency: luciferase luminescence; viability change: measured here: cytotoxicity max response
Summary of the method: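 Concentration-response test in A549 ARE_Fluc reporter cells (5% FBS OPTI-MEM), compound exposure 18-24 h at 37°C, 5% CO2. Cell viability measured first by CellTiter-Fluor fluorescence; ARE-driven luciferase luminescence then measured as Nrf2 activity.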

[10] = qHTS for Inhibitors of Cell Surface uPA Generation: Validation Assay (AID 493164);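 also: RAW 264.7 macrophage cells exposed to compound for 18 h; 0% is about no effect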
Summary of the method: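 Compounds are titrated over seven points (2.45 nM–38.3 uM final) onto pre-plated RAW 264.7 cells and incubated for 18 h. Retained intracellular ATP, measured with ATP-Lite, indicates blocked lethal factor entry.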

[11] = molecular target: Galactokinase (Homo sapiens) (UniProt P51570); assay: qHTS Validation Assay for Inhibitors of Human Galactokinase (GALK) (AID 493189); also: 0% is about no effect
Summary of the method: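 Compounds were pin-transferred into ATP buffer, then GALK-galactose mix was added (final 5 nM enzyme, 100 uM galactose, 35 uM ATP). After 1 h at room temperature, remaining ATP was measured luminescently.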

[12] = molecular target: Peptidyl-prolyl cis-trans isomerase NIMA-interacting 1 (Homo sapiens) (UniProt Q13526); assay: qHTS Validation Assay to Find Inhibitors of Pin1 (AID 504536; active = well fitted inhibition curve with a large enough effect in the polarisation, with a control signal flat, not every such curve was filed as active; the % refers to the polarisation;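 also: 0% = full Pin1 enzyme wells and -100% = no-enzyme wells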)
Summary of the method: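 Fluorescence polarization competition: compounds (titration) displace HiFluor-488-labeled Pin1-1b peptide from Pin1 (0.3 uM final) in pH 7.5 HEPES buffer with DTT, 10 min at room temperature; %Activity normalized to no-enzyme wells, curves fitted.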

[13] = molecular target: Phosphoglycerate kinase, glycosomal (Trypanosoma brucei brucei) (UniProt P07378); assay: qHTS Validation Assay to Find Inhibitors of Phosphoglycerate Kinase (AID 504547);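 also: control wells lack PGK and mark full inhibition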
Summary of the method: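 Luminescence end-point (Kinase-Glo Plus, 10 min) after a 60 min room-temperature coupled reaction. GAPDH at 100nM final supplies 1,3-BPG to PGK. Buffer: 100mM TEA pH 7.6, 5mM MgCl2, 0.01% Tween-20. Wells lacking PGK served as controls.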

[14] = molecular target: phosphoglycerate mutase (Leishmania major) (UniProt Q4Q090); assay: qHTS Validation Assay to Find Inhibitors of Phosphoglycerate Mutase (AID 504548);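 also: end-point luminescence from Kinase-GloPlus after the PGAM reaction; series mostly up to about 58 µM; % is scaled to controls: 0 for no effect and ±100 for the full control effect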
Summary of the method: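 L. major PGAM (1.25nM final) was added to substrate buffer and pinned compound, incubated 45 minutes at room temperature, then Kinase-GloPlus added; luminescence read after 10 minutes. Buffer: 100 mM TEA pH 7.6, 5 mM MgCl2, 0.01% Tween-20.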

[15] = molecular target: Ubiquitin carboxyl-terminal hydrolase 1 (Homo sapiens) (UniProt O94782); assay: Inhibitors of USP1/UAF1: Pilot qHTS (AID 504865);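 also: rhodamine fluorescence freed from ubiquitin-rhodamine substrate followed over time; top concentration of the series differs between compounds; % is scaled to controls: 0 for no effect and ±100 for the full control effect; nearly all actives have a fitted effect of over 35% in size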
Summary of the method: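 Kinetic fluorescence assay: 1nM USP1/UAF1, 15 min compound preincubation, then 150nM Ub-Rho; 480/540 nm.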

[16] = molecular target: Transient receptor potential cation channel subfamily V member 1 (Homo sapiens) (UniProt Q8NER1); assay: HTS Assay for Compounds that Act as Enhancers of the Vanilloid Receptor 1 (AID 488979); also: 0% is about no effect
Summary of the method: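 Calcium influx kinetics via Fluo-8 (480/520 nm) in TRPV1-expressing cells, 2000/well cultured overnight at 35.5C. Compound-alone read 3 min (agonist phase), followed by EC20 capsaicin challenge for 2 min (enhancer phase).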

[17] = molecular target: D(1A) dopamine receptor (Homo sapiens) (UniProt P21728); assay: HTS Assay for Allosteric Agonists of the Human D1 Dopamine Receptor: Primary Screen for Agonists (AID 488981); also: 0% is about no effect
Summary of the method: as §1

[18] = molecular target: ATPase family AAA domain-containing protein 5 (Homo sapiens) (UniProt Q96QE3); assay: Validation screen for small molecules that inhibit ELG1-dependent DNA repair in human embryonic kidney (HEK293T) cells expressing luciferase-tagged ELG1 (AID 493107);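 also: cells co-treated with the DNA-damaging agent 5-fluorouridine alongside compound; series mostly up to about 46 µM; % is scaled to controls: 0 for no effect and ±100 for the full control effect; inhibitors lower the ELG1-luciferase luminescence signal; nearly all actives have a fitted effect of over 70% in size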
Summary of the method: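 ELG1-luciferase HEK293T reporter; 5-fluorouridine + compound/DMSO, 16 hr, 37 °C, 5% CO2; ONE-Glo 30 min RT; luminescence read, qHTS format.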

[19] = molecular target: Thyrotropin-releasing hormone receptor (Homo sapiens) (UniProt P34981); assay: qHTS for Small Molecule Agonists and Allosteric Enhancers of Human TRH Receptor: Validation Screen for Agonists (AID 493127;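 active = calcium activation more than 3 SD above the typical response in the agonist read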;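 also: intracellular calcium rise by fluo-8 fluorescence before TRH EC20 addition; 0% is about no effect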); conditions: TRH receptor agonist cell assay; at 2 µM; stronger effect = higher value
Summary of the method: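 Read-out: intracellular calcium release measured kinetically by FDSS (fluo-8, ex 480/em 530 nm), 1 reading/s after a 10-cycle baseline. TRHR cells, 2000/well, cultured 18 h at 33.5C, dye-loaded at room temp. Compound-evoked positive calcium signal flags agonists.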

[20] = Validation screen for small molecules that induce DNA re-replication in SW480 colon adenocarcinoma cells (AID 504364); also: 0% is about no effect
Summary of the method: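 Read-out: total Hoechst intensity of nuclei by fluorescence scanning imager; hits raise the fraction of nuclei with elevated DNA content. Cells received compound for 48 hr at 37 C before a 40 min stain.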

Sequence of phosphoglycerate mutase (Leishmania major) (Q4Q090 1-553): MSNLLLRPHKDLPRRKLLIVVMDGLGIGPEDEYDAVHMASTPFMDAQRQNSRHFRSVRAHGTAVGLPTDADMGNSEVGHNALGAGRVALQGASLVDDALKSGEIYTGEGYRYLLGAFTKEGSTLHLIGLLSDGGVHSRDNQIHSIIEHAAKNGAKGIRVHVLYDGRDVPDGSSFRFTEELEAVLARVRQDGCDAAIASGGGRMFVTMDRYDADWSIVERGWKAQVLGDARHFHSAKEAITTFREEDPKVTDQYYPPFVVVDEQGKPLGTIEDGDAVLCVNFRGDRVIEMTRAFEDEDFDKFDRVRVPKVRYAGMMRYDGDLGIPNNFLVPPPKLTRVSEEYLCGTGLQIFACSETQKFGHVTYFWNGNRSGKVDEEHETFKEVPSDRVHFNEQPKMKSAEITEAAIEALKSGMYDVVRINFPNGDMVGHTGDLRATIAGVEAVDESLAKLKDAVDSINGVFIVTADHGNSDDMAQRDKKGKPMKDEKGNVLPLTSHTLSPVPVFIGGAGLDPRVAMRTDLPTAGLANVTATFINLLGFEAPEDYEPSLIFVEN
Sequence of Ubiquitin carboxyl-terminal hydrolase 1 (Homo sapiens) (O94782 whole entry, looked up): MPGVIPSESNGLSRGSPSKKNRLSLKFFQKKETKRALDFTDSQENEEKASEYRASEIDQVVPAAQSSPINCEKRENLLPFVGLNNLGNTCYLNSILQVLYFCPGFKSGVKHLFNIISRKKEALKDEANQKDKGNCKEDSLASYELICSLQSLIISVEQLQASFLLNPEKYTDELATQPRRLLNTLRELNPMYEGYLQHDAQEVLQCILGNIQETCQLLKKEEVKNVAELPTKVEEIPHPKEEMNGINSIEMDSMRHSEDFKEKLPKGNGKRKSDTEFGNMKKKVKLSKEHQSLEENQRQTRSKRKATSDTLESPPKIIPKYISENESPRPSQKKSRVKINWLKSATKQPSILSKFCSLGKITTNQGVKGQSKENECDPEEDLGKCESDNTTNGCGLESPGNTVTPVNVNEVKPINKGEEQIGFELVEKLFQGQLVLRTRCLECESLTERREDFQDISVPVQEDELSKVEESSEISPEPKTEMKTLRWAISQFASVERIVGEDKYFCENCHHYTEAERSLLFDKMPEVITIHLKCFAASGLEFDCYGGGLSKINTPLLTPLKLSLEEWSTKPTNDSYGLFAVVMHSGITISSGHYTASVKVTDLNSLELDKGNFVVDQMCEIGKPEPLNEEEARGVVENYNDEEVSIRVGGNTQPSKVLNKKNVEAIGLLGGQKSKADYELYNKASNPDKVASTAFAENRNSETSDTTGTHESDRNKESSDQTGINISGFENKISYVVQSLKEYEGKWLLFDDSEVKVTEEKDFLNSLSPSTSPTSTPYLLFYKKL
Sequence of Thyrotropin-releasing hormone receptor (Homo sapiens) (P34981 whole entry, looked up): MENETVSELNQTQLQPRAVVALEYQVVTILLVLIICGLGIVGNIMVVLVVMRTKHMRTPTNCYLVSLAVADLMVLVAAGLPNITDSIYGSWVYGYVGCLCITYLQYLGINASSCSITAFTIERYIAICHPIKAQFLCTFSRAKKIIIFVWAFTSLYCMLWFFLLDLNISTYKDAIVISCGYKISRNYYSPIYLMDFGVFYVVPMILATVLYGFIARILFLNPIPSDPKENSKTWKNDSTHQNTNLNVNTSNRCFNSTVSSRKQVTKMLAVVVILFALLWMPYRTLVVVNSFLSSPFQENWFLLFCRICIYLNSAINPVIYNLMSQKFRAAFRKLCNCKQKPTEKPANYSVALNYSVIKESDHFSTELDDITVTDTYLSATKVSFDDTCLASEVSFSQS
Sequence of Chromobox protein homolog 1 (Homo sapiens) (P83916 whole entry, looked up): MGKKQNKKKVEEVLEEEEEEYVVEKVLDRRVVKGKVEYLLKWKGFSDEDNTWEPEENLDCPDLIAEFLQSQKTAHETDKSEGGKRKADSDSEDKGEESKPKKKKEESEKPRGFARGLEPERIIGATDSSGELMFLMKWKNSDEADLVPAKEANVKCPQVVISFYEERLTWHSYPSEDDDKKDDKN
Sequence of Methanococcus maripaludis chaperonin (MmCpn) (Q6LX38 1-543): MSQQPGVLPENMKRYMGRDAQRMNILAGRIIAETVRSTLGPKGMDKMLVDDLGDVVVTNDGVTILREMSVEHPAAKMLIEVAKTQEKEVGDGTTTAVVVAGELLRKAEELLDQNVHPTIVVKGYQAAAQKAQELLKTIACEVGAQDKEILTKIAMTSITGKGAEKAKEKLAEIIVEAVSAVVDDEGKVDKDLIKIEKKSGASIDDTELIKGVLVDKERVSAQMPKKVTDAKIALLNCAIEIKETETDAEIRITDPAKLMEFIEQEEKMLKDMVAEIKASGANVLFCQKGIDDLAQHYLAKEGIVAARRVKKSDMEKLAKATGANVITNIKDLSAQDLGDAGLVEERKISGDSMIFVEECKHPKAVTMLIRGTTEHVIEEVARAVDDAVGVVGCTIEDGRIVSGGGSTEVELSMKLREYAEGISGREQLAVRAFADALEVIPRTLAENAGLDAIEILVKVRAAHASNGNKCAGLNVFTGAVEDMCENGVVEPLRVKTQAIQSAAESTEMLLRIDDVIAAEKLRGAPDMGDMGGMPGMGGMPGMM
Sequence of D(1A) dopamine receptor (Homo sapiens) (P21728 whole entry, looked up): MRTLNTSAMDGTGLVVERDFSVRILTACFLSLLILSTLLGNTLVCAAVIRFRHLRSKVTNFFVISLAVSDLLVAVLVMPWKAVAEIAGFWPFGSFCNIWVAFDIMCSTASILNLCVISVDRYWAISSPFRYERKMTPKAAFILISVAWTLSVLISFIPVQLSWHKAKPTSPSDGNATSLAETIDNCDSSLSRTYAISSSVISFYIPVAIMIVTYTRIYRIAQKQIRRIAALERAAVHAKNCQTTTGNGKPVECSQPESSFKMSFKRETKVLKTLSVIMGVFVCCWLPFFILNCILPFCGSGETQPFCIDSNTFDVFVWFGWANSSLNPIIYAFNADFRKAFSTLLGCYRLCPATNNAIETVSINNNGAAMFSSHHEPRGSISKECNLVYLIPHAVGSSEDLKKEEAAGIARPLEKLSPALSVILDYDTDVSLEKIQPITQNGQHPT
Sequence of M-phase phosphoprotein 8 (Homo sapiens) (Q99549 whole entry, looked up): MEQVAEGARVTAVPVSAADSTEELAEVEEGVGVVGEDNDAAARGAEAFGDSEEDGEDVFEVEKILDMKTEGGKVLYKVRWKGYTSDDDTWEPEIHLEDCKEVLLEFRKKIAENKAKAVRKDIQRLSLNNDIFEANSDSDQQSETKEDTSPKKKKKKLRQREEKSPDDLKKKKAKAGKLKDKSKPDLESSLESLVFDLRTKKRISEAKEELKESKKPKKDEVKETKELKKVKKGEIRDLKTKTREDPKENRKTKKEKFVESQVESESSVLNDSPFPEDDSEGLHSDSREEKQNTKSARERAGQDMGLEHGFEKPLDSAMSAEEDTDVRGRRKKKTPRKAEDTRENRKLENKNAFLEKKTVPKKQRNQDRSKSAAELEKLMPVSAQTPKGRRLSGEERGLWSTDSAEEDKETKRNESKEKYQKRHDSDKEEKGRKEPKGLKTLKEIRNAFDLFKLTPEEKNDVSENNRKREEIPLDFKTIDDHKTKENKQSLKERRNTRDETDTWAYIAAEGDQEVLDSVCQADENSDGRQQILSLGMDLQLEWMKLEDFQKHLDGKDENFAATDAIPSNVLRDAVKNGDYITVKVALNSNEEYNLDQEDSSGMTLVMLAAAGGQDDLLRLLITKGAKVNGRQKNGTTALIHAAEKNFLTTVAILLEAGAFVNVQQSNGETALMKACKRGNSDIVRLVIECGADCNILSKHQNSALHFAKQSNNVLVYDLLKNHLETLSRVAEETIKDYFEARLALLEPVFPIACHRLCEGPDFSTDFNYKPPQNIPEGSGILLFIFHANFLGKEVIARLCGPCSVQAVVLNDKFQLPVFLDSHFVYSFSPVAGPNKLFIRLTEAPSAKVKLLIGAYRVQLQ
Sequence of Thyrotropin receptor (Homo sapiens) (P16473 whole entry, looked up): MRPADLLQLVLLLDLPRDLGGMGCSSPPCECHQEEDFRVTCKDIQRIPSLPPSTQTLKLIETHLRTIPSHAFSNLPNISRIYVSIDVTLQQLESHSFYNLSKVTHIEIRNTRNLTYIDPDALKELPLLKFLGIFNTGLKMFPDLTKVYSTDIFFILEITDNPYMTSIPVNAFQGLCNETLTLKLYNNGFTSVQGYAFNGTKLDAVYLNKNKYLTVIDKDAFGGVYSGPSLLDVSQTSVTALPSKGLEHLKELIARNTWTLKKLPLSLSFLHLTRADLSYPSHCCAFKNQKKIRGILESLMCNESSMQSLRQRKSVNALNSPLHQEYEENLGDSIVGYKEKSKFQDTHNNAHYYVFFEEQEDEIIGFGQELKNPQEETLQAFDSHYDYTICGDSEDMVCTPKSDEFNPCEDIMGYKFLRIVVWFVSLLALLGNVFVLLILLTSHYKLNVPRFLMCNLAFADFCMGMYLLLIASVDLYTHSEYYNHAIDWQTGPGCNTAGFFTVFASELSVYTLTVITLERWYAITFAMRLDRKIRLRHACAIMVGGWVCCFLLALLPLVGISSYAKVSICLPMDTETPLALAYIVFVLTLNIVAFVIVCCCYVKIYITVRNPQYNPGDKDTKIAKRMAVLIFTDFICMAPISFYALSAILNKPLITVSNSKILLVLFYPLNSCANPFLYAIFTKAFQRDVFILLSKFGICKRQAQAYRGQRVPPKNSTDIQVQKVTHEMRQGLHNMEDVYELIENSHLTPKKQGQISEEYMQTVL
Sequence of Peptidyl-prolyl cis-trans isomerase NIMA-interacting 1 (Homo sapiens) (Q13526 whole entry, looked up): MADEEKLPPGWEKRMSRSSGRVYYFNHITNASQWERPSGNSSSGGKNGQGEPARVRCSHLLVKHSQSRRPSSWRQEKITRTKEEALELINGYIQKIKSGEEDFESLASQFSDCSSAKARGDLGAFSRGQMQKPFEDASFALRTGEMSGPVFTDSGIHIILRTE

CCc1cccc(N(C)C(N)=Nc2cccc3ccccc23)c1
inactive: Potency [1] | outcome [3] | outcome [4] | Potency [5] | Potency [6] | outcome [7] | Potency [8] | Potency [9] | outcome [10] | outcome [11] | outcome [12] | outcome [13] | outcome [14] | Potency [15]
-0.401%: viability change [9]
active: Potency [2] 7.5 nM

Cc1ccc(S(=O)(=O)NC(=O)NN2CCCCCC2)cc1
inactive: Potency [1] | Potency [2] | outcome [16] | outcome [4] | Potency [17] | Potency [5] | Potency [6] | Potency [8] | Potency [18] | activation [19] 0.188% | Potency [9] | outcome [10] | outcome [11] | outcome [20] | outcome [12] | outcome [13] | outcome [14]
-3.67%: viability change [9]

COCCCC/C(=N\OCCN)c1ccc(C(F)(F)F)cc1
9.56%: viability change [9]
inactive: Potency [1] | Potency [2] | outcome [3] | outcome [4] | Potency [5] | Potency [6] | Potency [8] | Potency [18] | Potency [9] | outcome [10] | outcome [11] | outcome [20] | outcome [12] | outcome [13] | outcome [14] | Potency [15]

CCN(CC)CCNC(=O)c1ccc(NC(C)=O)cc1
16.6%: viability change [9]
inactive: Potency [1] | Potency [2] | outcome [3] | outcome [16] | Potency [5] | Potency [6] | outcome [7] | Potency [18] | activation [19] 0.312% | Potency [9] | outcome [10] | outcome [11] | outcome [20] | outcome [12] | outcome [13] | outcome [14] | Potency [15]

CC(C(=O)O)c1ccc(CC2CCCC2=O)cc1 (centres undefined)
-13.4%: viability change [9]
inactive: Potency [1] | outcome [3] | outcome [16] | outcome [4] | Potency [17] | Potency [5] | Potency [6] | outcome [7] | Potency [18] | activation [19] 1.56% | Potency [9] | outcome [10] | outcome [11] | outcome [20] | outcome [12] | outcome [13] | outcome [14] | Potency [15]

NS(=O)(=O)c1cc2c(cc1Cl)NC(C1CC3C=CC1C3)NS2(=O)=O (centres undefined)
inactive: Potency [1] | Potency [2] | outcome [3] | outcome [16] | Potency [17] | Potency [6] | Potency [8] | Potency [18] | activation [19] -0.25% | outcome [10] | outcome [11] | outcome [20] | outcome [13] | outcome [14] | Potency [15]

CC(=O)[C@@]1(O)CC[C@H]2[C@@H]3CCC4=CC(=O)CC[C@]4(C)[C@H]3CC[C@@]21C
inactive: Potency [1] | Potency [2] | outcome [3] | Potency [17] | Potency [5] | Potency [6] | outcome [7] | Potency [18] | outcome [10] | outcome [12] | outcome [13] | outcome [14] | Potency [15]

CCCN(CCC)C(=O)C(CCC(=O)O)NC(=O)c1ccccc1 (centres undefined)
inactive: Potency [1] | Potency [2] | outcome [3] | outcome [16] | Potency [5] | Potency [6] | Potency [8] | Potency [18] | activation [19] 1.56% | Potency [9] | outcome [10] | outcome [11] | outcome [20] | outcome [12] | outcome [13] | outcome [14] | Potency [15]
-16.1%: viability change [9]
